Data from PubChem BioAssay (NCI).
Compounds without any hit were thinned out: in the full panel of roughly 83,000, 20% have a hit.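 Treatment: one concentration, 48 hours, 96-well format. Scoring: percent growth, with anything below 10 considered active.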 Unmarked numbers belong to inactive results. The source made the active and inactive calls.

Test system: HL-60(TB) leukemia
Experiment: NCI-60 one-dose screen, 48 h (100 = growth as untreated, 0 = no growth, -100 = all killed)
Settings: 10 µM unless noted

Structure (SMILES) | growth
CC1=C(C(=O)/C=C/c2c[nH]c3ccccc23)C(c2ccccc2)NC(=S)N1 (stereo not given) | 99.5%
Cc1cn(C(C=O)OC(C=O)CO)c(=O)[nH]c1=O (stereo not given) | 103%
COc1ccc(/C=C/C(=O)/C=C/c2cc3ccc(Cl)cc3[nH]c2=O)cc1 | 71%
COc1nc2ccccc2cc1-c1nc2c(cnn2-c2ccc(Br)cc2)c(=O)[nH]1 | 8.57% (active)
NNc1c2ccccc2nc2ccccc12 | 9.09% (active)
CN1CCN(Cc2ccc(NC(=O)c3cncc(C#Cc4cncn5ccnc45)c3)cc2C(F)(F)F)CC1 | 20.2%
CCOC(=O)Cc1csc2nc(-c3ccccc3)nn12 | 53%
COc1cc(/C=N/NC(=O)c2ccc(C(F)(F)F)nc2Nc2ccc(Cl)cc2C)ccc1O | 4.41% (active)
COc1cccc(-c2nn(-c3ccccc3)cc2-c2ccnc(NCCNS(=O)(=O)c3ccc(C(F)(F)F)cc3)c2)c1 | -20.9% (active)
C=C(C)[C@H]1CC/C(C)=C/CC[C@]2(C)O[C@H]2CC/C(COC(=O)[C@@H](OC(C)=O)[C@H](NC(=O)c2ccccc2)c2ccccc2)=C\[C@@H]1O | 91%
O=C(Nc1cccc(C2=NCCN2)c1)c1ccc(-c2ccc(C(=O)Nc3cccc(C4=NCCN4)c3)cc2)cc1 | 16%
N#CCCN1C/C(=C/c2ccc(Br)cc2)C(=O)/C(=C/c2ccc(Br)cc2)C1 | 1.68% (active)
COc1cc(NC(C)CCCN2C(=O)c3ccccc3C2=O)c2nc(C)ccc2c1OC (stereo not given) | 69.6%
COc1ccc(C(=O)/C=C/c2ccc(/C=C/c3cc(OC)c(OC)c(OC)c3)cc2)cc1 | 21.5%
COc1ccc(OC)c(/C=C/[C@H]2O[C@@H](C)[C@H](O)[C@@H]2O)c1 | 88.3%
Clc1ccc2c(c1)N(CCCN1CCCC1)c1ccccc1S2 | 17.1%
Nc1nc(N)c2cc(Sc3ccc4ccccc4c3)ccc2n1 | 31.4%
CC(=O)OC[C@]12CCC(C)(C)C=C1[C@H]1CC[C@@H]3[C@@]4(C)CCCNC(C)(C)[C@@H]4CC[C@@]3(C)[C@]1(C)CC2 | 0.652% (active)
CN1CCN(Cc2ccc(NC(=O)c3cncc(C#Cc4cnc(N)c5ncccc45)c3)cc2C(F)(F)F)CC1 | 13%
CC(C)C(C(=O)NCCN1CCOCC1)N1C(=O)/C(=C/c2ccc(Br)cc2)SC1=S (stereo not given) | 101%

Structure (SMILES) | growth
COc1ccc(C2CC(c3ccc4c(c3)OCO4)=NN2C=O)cc1 (stereo not given) | 106%
S=c1[nH]nc(-c2cc3ccc2CCc2ccc(cc2)CC3)n1-c1ccccc1 | 89.7%
CC(C)=CCC[C@@H](C)[C@H]1CC[C@@]2(C)C3=C(CC[C@]12C)[C@@]1(C)CC[C@H](O)C(C)(C)[C@@H]1CC3 | 105%
CCOC(=O)c1c(C(=O)c2cn(C)c3ccc(Br)cc23)c(-c2cn(C)c3ccc(Br)cc23)n(NC(=O)OC(C)(C)C)c1C | 100% [100 µM]
NNC(=S)N1N=C(c2cc3ccccc3o2)CC1c1c[nH]c2ccccc12 (stereo not given) | 21.7%
O=C(NCCCN1CCN(CCCNC(=O)C2CCCCC2)CC1)C1CCCCC1 | 98.9%
O=C1C(=O)c2cc([N+](=O)[O-])ccc2-c2ccccc21 | -30% (active)
CCOC(=O)C1=C(C(F)(F)F)NC(=S)NC1CN1C(=O)c2ccccc2C1=O (stereo not given) | 86.7%
C=C(C)[C@@H]1CC[C@]2(C(=O)OCCOCCOCC[P+](c3ccccc3)(c3ccccc3)c3ccccc3)CC[C@]3(C)[C@H](CC[C@@H]4[C@@]5(C)CC[C@H](OC(C)=O)C(C)(C)[C@@H]5CC[C@]43C)[C@@H]12 | -62.3% (active)
Fc1ccc2c(c1)c(-c1nc(-c3c[nH]c4ncccc34)cs1)cn2CCCN1CCOCC1 | 21.9%
COc1ccc(/C(=C/c2cc(OC)c(OC)c(OC)c2)[N+](=O)[O-])cc1 | -26.4% (active)
Cc1cc(NC(=O)CNc2nc(Oc3ccc(F)cc3)nc(-c3ccc(F)cc3)n2)ccc1Cl | 96.4%
O=C1c2cccnc2C(=O)c2c1c(C(=O)OCCN1CCOCC1)c1ccccn21 | -36.4% (active)
O=[N+]([O-])c1cc2c(cc1Br)C1C(C3C2C(Cl)(Cl)C(Cl)=C(Cl)C3(Cl)Cl)C(Cl)(Cl)C(Cl)=C(Cl)C1(Cl)Cl (stereo not given) | 110%
COc1cc2c(c(OC)c1)C1c3ccccc3NC(=O)N1CC2 (stereo not given) | -3.91% (active)
C=CCOC(=O)C1=C(C)NC2=C(C(=O)CC(C)(C)C2)C1c1ccc(OC)cc1 (stereo not given) | 80.6%
CCCCCC(=O)O[C@]1(C(C)=O)CCC2C3CCC4=CC(=O)CC[C@]4(C)C3CC[C@@]21C (stereo not given in full) | -43.2% (active)
CCCCC(CCCC)(S(=O)(=O)CC)S(=O)(=O)CC | 94.7%
COc1ccc(CC(C)=C(c2ccc(OCCN(C)C)cc2)c2ccc(OCCN(C)C)cc2)cc1 | 41.3%
Cc1ccc(-c2nc3nc(-c4ccccc4)nc(N4CCCN(S(C)(=O)=O)CC4)c3o2)cc1 | 99.6%
